Common to all, as to format: functional
The target in experiment [1] is Solute carrier family 2, facilitated glucose transporter member 1 (Homo sapiens) (UniProt P11166). Briefly: ST_JUDE_LEISH: Cytotoxicity at 2uM final concentration against transgenic Leishmania Mexicana promastigotes LmGLUT1 that are glucose transport deficient and complemented with the human glucose transporter GLUT1. Activity is measured by DNA content using SYBR green in vitro.

Experiment [2] concerns the target Hexose transporter 1 (Plasmodium falciparum) (UniProt O97467). The experiment in a line: ST_JUDE_LEISH: Cytotoxicity at 2uM final concentration against transgenic Leishmania Mexicana promastigotes LmPfHT that are glucose transport deficient and complemented with the Plasmodium falciparum hexose transporter. Activity is measured by DNA content using SYBR green in vitro.

Experiment [3] concerns the target Glucose transporter (Leishmania mexicana) (UniProt O61059). Briefly: ST_JUDE_LEISH: Cytotoxicity at 2uM final concentration against transgenic Leishmania Mexicana promastigotes LmGT2 that are glucose transport deficient and complemented with the L. Mexicana glucose transporter 2. Activity is measured by DNA content using SYBR green in vitro.

The record followed here is ChEMBL document CHEMBL3433997, “St. Jude Leishmania screening dataset” (2016).

SMILES strings stand for the structures.

Chain of Solute carrier family 2, facilitated glucose transporter member 1 (Homo sapiens) (P11166 whole entry): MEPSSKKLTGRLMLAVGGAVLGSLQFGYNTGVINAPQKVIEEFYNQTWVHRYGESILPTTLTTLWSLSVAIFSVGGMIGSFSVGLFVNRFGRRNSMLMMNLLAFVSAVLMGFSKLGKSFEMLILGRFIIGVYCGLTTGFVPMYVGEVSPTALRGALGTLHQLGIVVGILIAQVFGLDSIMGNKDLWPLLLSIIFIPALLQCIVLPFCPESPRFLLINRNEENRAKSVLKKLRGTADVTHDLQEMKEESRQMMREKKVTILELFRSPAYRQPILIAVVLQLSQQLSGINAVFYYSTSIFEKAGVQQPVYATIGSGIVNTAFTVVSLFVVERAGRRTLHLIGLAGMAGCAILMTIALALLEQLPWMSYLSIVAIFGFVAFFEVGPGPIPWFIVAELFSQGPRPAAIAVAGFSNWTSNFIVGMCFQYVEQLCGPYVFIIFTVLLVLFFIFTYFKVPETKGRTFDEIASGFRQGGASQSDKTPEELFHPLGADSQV

`Nc1nccc2ccc(-c3ccc(NC(=O)Nc4cc(C(F)(F)F)ccc4F)cc3)cc12`: the figures for the inhibition in experiment [1], in experiment [2] and in experiment [3] were 0.91%, 4.94% and -0.4%, respectively.

In the case of `Cc1ccc(NC(=O)c2ccc(N3CCN(c4ccncc4)CC3)cc2)cc1F`, the inhibition (commonly the change of the read-out against control, counted positive when it falls) in experiment [1] was 68%; in experiment [2] it was 74.7%; in experiment [3], 82.4%.

Turning to `FC(F)(F)c1ccc2[nH]ccc(=NN=Cc3cccc(Cl)c3)c2c1`, the inhibition in experiment [1] is 1.05%; in experiment [2], -0.16%; in experiment [3], -3.89%.

For `COc1cc(C(=O)N2C(c3nccs3)C(C(=O)N(OC)C(C)c3ccccc3)CC2(CC(C)C)C(=O)OC(C)(C)C)ccc1C(C)(C)C` (configuration not stated), the inhibition in experiment [1] came out at 4.49%; in experiment [2], 3.71%; in experiment [3], 1.29%.

As to `CCc1c[nH]c2c(N3CCCS3(=O)=O)cc(C(=O)N[C@@H](Cc3ccccc3)[C@H](O)CNC3CCCCC3)cc12`, the values for the inhibition in experiment [1], in experiment [2] and in experiment [3] were -0.09%, 2.13% and 3.39%, respectively.

With `FC(F)(F)c1ccc2[nH]c(-c3ccc(-c4ccc(CNCCN5CCNCC5)cc4)s3)nc2c1`, the inhibition in experiment [1] was found to be 9.4%; in experiment [2] it was 10.4%; in experiment [3] it was 9.03%.

On to `COc1ccccc1N1CCN(c2cccc3c2nc(-c2cncc(C#N)c2)n3CCNCc2ccccc2)CC1`, for which the inhibition in experiment [1] was found to be 9.96%; in experiment [2], 7.58%; in experiment [3], 6.47%.

For the compound `O=C(Nc1cccc(-c2csc(-c3nc4ccccc4[nH]3)c2)c1)c1cccnc1`, the values for the inhibition in experiment [1], in experiment [2] and in experiment [3] were 1.57%, 4.05% and -0.53%, respectively.

Take `CCN(CCCN1CCCCC1)c1cc(C)nc(Nc2ccc(Cl)cc2C)n1`: the inhibition worked out at 1.07% in experiment [1], 1.21% in experiment [2] and 1.9% in experiment [3].

Consider `CCOc1ccc2[nH]c(C)cc(=NN=Cc3ccccc3)c2c1`, for which the inhibition in experiment [1] is 3.33%; in experiment [2], 2.11%; in experiment [3], 2.8%.

For the compound `CC1CN(CCCn2c3ccccc3c3ccc(C(=O)CCCN(C)C)cc32)CC(C)N1` (configuration not stated), the values for the inhibition in experiment [1], in experiment [2] and in experiment [3] were 1.15%, 1.4% and 1.24%, respectively.

As for `CCCS(=O)(=O)c1nc(S(=O)(=O)c2ccc(Cl)cc2)c(N2CCCCC2)s1`, the inhibition in experiment [1] is 0.14%; in experiment [2] it was 0.19%; in experiment [3], -1.01%.

Regarding `CC(=O)N1Cc2ccccc2C1=O`, the inhibition in experiment [1] was 2.88%; in experiment [2], 3.51%; in experiment [3], 2.11%.

In the case of `COc1cccc(C2C(C(=O)Nc3ccccc3)=C(C)N=c3sc(=Cc4ccc(O)cc4)c(=O)n32)c1` (configuration not stated), the inhibition in experiment [1] amounted to 19.2%; in experiment [2], 27.8%; in experiment [3], 16.8%.

Turning to `C[C@@H]([C@@H](CCCCc1ccccc1)C(=O)N[C@H](C(=O)Nc1cccnc1)C(C)(C)C)N(O)C=O`, the inhibition is 0.14% in experiment [1], -1.56% in experiment [2] and 2.12% in experiment [3].

As for `Brc1ccccc1CNc1ccnc(NCCn2ccnc2)n1`, the values for the inhibition in experiment [1], in experiment [2] and in experiment [3] were -0.91%, 0.05% and 0.03%, respectively.

Turning to `CCCCCC(=O)NCC(NCCCNc1cc(=O)c2ccccc2[nH]1)c1cc(Br)cc(Br)c1` (configuration not stated), the inhibition amounted to 5.16% in experiment [1], 2.44% in experiment [2] and 5.39% in experiment [3].

Take `CC1=C(C(=O)OC(C)C)C(c2ccccc2Cl)C2=C(CC(c3ccccc3)CC2=O)N1` (configuration not stated): the inhibition in experiment [1] is 7.11%; in experiment [2] it was 6.69%; in experiment [3], 7.36%.

With `COc1ccc2[nH]ccc(=NN=Cc3cccc(C)n3)c2c1`, the results for the inhibition in experiment [1], in experiment [2] and in experiment [3] were 18.7%, 14.9% and 11.8%, respectively.

As for `CN1CCCC1CCNCc1ccc(-c2ccc(CNCCc3ccccc3)cn2)cc1` (configuration not stated), the inhibition was 1.95% in experiment [1], 2.41% in experiment [2] and 4.27% in experiment [3].

With `COC(=O)c1ccc(OCC(C)NCC(O)c2cccc(C(F)(F)F)c2)cc1` (configuration not stated), the inhibition turned out to be 10.7% in experiment [1], 8.32% in experiment [2] and 8.64% in experiment [3].

In the case of `CCN(CCS(C)(=O)=O)Cc1ccc(-c2ccc3ncnc(Nc4ccc(OCc5cccc(F)c5)c(Cl)c4)c3c2)o1`, the figures for the inhibition in experiment [1], in experiment [2] and in experiment [3] were 2.48%, 0.54% and -0.09%, respectively.

Turning to `O=C(Nc1cc(C(F)(F)F)ccc1-n1cncn1)C1(c2ccccc2)CC1`, the inhibition in experiment [1] is -1.28%; in experiment [2], -1.95%; in experiment [3], 0.27%.

`c1cc(-c2ccc(CNCCCn3ccnc3)cc2)cc(-c2nc3ccccc3[nH]2)c1`: the inhibition in experiment [1] is 2.87%; in experiment [2] it was 2.53%; in experiment [3], 0.93%.

For `Oc1ccc(CCNc2nc(NCc3ccc4cc(Cl)ccc4c3)nc(N3CCNCC3)n2)cc1`, the inhibition in experiment [1] was -0.16%; in experiment [2], 1.41%; in experiment [3], 0.67%.

For `N=C(N)CCN(Cc1ccccc1)c1ccc(Cl)cc1`, the inhibition is -1.51% in experiment [1], -1.28% in experiment [2] and -1.35% in experiment [3].

Consider `CCCCC1(NC(=O)[C@@H](Nc2ccc(C#N)c3ccccc23)C2CCCCC2)CCCCC1`, for which the values for the inhibition in experiment [1], in experiment [2] and in experiment [3] were -1.28%, -0.56% and -0.93%, respectively.

Regarding `CCNc1cc(C(=O)N[C@@H](Cc2ccccc2)[C@H](O)CNCCc2ccccc2)cc(N2CCCCS2(=O)=O)c1`, the inhibition is -0.52% in experiment [1], -0.67% in experiment [2] and -3.28% in experiment [3].

On to `CC1(C)NC(N)=NC(=N)N1OCCCOc1cccc2ccccc12`, for which the values for the inhibition in experiment [1], in experiment [2] and in experiment [3] were 54.8%, 61.1% and 45.4%, respectively.

With `Cc1cc(NC(=O)c2cccs2)ccc1OC1CCN(Cc2ccccc2)CC1`, the inhibition was determined as 3.33% in experiment [1], 3.27% in experiment [2] and 3.22% in experiment [3].

Turning to `Clc1ccc(CNc2nc(NCCc3c[nH]cn3)nc(N3CCCC4CCCCC43)n2)cc1` (configuration not stated), the figures for the inhibition in experiment [1], in experiment [2] and in experiment [3] were 3.99%, 4.86% and 3.89%, respectively.

As for `O=C(CN1CCC(NCc2cnc(-c3ccc(Cl)cc3)[nH]2)CC1)N1CCc2ccccc21`, the figures for the inhibition in experiment [1], in experiment [2] and in experiment [3] were -1.03%, 0.65% and 0.77%, respectively.

In the case of `CC(C)c1cccc(C(C)C)c1NC(=O)NNC(=O)c1ccc(CCN2CCC(c3nc(COCC(F)(F)F)c(-c4ccc(F)cc4)o3)CC2)cc1`, the inhibition was found to be 10.8% in experiment [1], 11.4% in experiment [2] and 12.7% in experiment [3].

In the case of `O=C(Nc1ccc(F)cc1)NC1CCN(c2ccnc3cc(Cl)ccc23)CC1`, the results for the inhibition in experiment [1], in experiment [2] and in experiment [3] were 3.63%, 3.1% and 1.68%, respectively.

For the compound `O=C(NCc1ccc(F)cc1)c1cc(Br)cc(N2CCN(c3ccncc3)CC2)c1`, the values for the inhibition in experiment [1], in experiment [2] and in experiment [3] were 7.75%, 6.55% and 4.17%, respectively.

In the case of `O=C(/C=C/c1ccc2ccccc2c1)NCC1(c2ccc(-c3ccccc3)cc2)CCOCC1`, the figures for the inhibition in experiment [1], in experiment [2] and in experiment [3] were 2.52%, 2.55% and 3.08%, respectively.

`Cc1ccc(CN2CCCN(Cc3cccc(C(=O)Nc4ccc(C(C)(C)C)cc4)c3)CC2)s1`: the inhibition in experiment [1] stood at 7.92%; in experiment [2], 2.76%; in experiment [3], 0.76%.

Turning to `CC(=O)c1cccc2[nH]c(C(=O)NC3CCC(CCN4CCc5ccc(C#N)cc5C4)CC3)cc12` (configuration not stated), the figures for the inhibition in experiment [1], in experiment [2] and in experiment [3] were 4.5%, 4.09% and 2.51%, respectively.

On to `O=C(NC1CC1)c1ccc(Cn2c(SCc3cccc([N+](=O)[O-])c3)nc3ccccc3c2=O)cc1`, for which the values for the inhibition in experiment [1], in experiment [2] and in experiment [3] were 1.19%, 0.54% and 0.2%, respectively.

For the compound `COc1ccc2ncc(F)c(CCN3CC(O)C(CNCc4ccc5c(c4)OCCO5)C3)c2n1` (configuration not stated), the figures for the inhibition in experiment [1], in experiment [2] and in experiment [3] were 6.54%, 4.38% and -0.93%, respectively.

Take `O=C(Nc1cccc(-c2cccc(-c3nc4cc(C(F)(F)F)ccc4[nH]3)c2)c1)c1c[nH]cn1`: the results for the inhibition in experiment [1], in experiment [2] and in experiment [3] were 1.86%, 3.96% and -1.42%, respectively.

Turning to `Cc1cc(Cl)ccc1N(Cc1ccccc1)c1ccnc(Cl)n1`, the inhibition came to 1.11% in experiment [1], 1.68% in experiment [2] and 0.11% in experiment [3].

Consider `CCCCCCN(CCCCCC)CC(O)c1c(OC)ccc2ccccc12` (configuration not stated), for which the inhibition in experiment [1] was found to be 3.35%; in experiment [2], 5.37%; in experiment [3], 5.56%.

Turning to `CC(C)(C)OC(=O)NCc1ccc(Nc2nnc(-c3ccc(OCC(=O)NCc4ccc(C(C)(C)C)cc4)c([N+](=O)[O-])c3)o2)cc1`, the inhibition in experiment [1] is 2.12%; in experiment [2], 1.65%; in experiment [3], -0.53%.

With `N=C1N=C(N)NC2(CCCCC2)N1OCC1CCCCC1`, the inhibition in experiment [1] is -0.96%; in experiment [2] it was -0.44%; in experiment [3], -1.26%.

As for `CC(C)NCc1cc(Nc2ccnc3cc(Cl)ccc23)ccc1O`, the inhibition in experiment [1] was determined as 0.05%; in experiment [2] it was 1.48%; in experiment [3], 1.69%.

For the compound `Cc1ccc(NC(=O)c2cccc(C#N)c2)cc1-c1ccc(C(=O)Nc2ccncc2)cc1`, the inhibition in experiment [1] came to 7.71%; in experiment [2], 9.75%; in experiment [3] it was 4.44%.

Consider `CC(=O)c1sc2ccccc2c1O`, for which the inhibition in experiment [1] was -1.09%; in experiment [2], -1%; in experiment [3], 1.24%.

For the compound `Cc1ccc(Sc2ccc(NC(=O)CN3CCN(C(=O)c4ccco4)CC3)cc2)cc1C`, the inhibition was found to be 9.84% in experiment [1], 9.65% in experiment [2] and 6.7% in experiment [3].
